From PubChem
BJeLR lethal: MLPCN primary cell-based screen for lethality selective to Ras in HRASV12 cells; BJeLR (HRASV12) viability, CellTiter-Glo ATP luminescence, 48 h; hit rate 0.17% among 300,000; AID 1554, 2009; inhibition, % (no concentration beside the values); in the data active = inhibition above about 50%
ugtP null kill: growth inhibition of ugtP-null S. aureus, primary screen, RN4220 ugtP deletion, OD600; growth inhibition, % (test concentration not listed); hit rate 0.54% among 330,000; AID 1259309, 2017; 16 h; in the data active = growth inhibition above about 68%;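 also: plate controls were untreated wells for no effect and antibiotic for full effect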
RN4220 kill: growth inhibition of S. aureus RN4220, primary screen, OD600; 16 h; inhibition, % (test concentration not listed); hit rate 0.33% among 330,000; AID 1259311, 2017; in the data active = inhibition above about 85%;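 also: plate controls were untreated cells for no effect and reference antibiotic for full effect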
Y pestis TopoI: Yersinia pestis topoisomerase I inhibitors, primary screen, biochemical, cleavage product accumulation, plate reader, single point | activity, % at 10 µM | DNA topoisomerase I (Yersinia pestis CO92) | Y. pestis Topo-I cleavage product accumulation | hit rate 0.064% among 360,000 | AID 504884, 2011; in the data active = activity above about 50%, passing the limit was not always enough
PfHsp40 rescue: rescue of yeast from PfHsp40 toxicity, primary screen, S. cerevisiae, ATP luminescence. S. cerevisiae expressing PfHsp40, growth rescue. growth rescue, % at 12.5 µM. hit rate 0.68% among 340,000; in the data active = growth rescue above about 28%, passing the limit was not always enough;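 also: yeast W303a lacking pdr1 and pdr3 grown in galactose medium; growth measured after three days at 30 °C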
PrP UTR inh: inhibition of PrP 5' UTR reporter expression. cell-based PrP 5' UTR mRNA reporter, plate reader. hit rate 0.35% among 340,000. inhibition, % (no concentration beside the values); in the data active = inhibition above about 52%; also: 0 = median of the neutral control wells
PrP UTR cherry: prion 5' UTR mRNA inhibition, cherry-pick retest | inhibition, % at 2.5 µM | cell-based prion protein 5' UTR reporter, plate reader | shares compounds with PrP UTR inh | hit rate 48% among 1,100; in the data active = inhibition above about 54%
* = called active by the depositor; ? = inconclusive; / = no result given. The list is not random: actives were taken first. Their share in the collection is about 1.4%.

SMILES | BJeLR lethal | ugtP null kill | RN4220 kill | Y pestis TopoI | PfHsp40 rescue | PrP UTR inh | PrP UTR cherry
COc1ccc2c(c1)/C(=C/c1cc(OC)c(OC)c(OC)c1)C(=O)N2 | / | / | / | 12.0 | -2.3 | 64.2* | 73.1*
CCOc1ccc(OCc2cccc(C(=O)N3CCCCCC3)c2)cc1 | 2.1 | 3.7 | 4.4 | 26.7 | 0.2 | 20.5 | /
COc1ccccc1C(=O)N1CCCC1(C#N)c1ccccc1 (stereo not drawn) | 6.2 | 7.5 | 5.4 | -3.9 | -0.9 | 82.7* | -10.5
Cc1cc(C(=O)COc2cccnc2[N+](=O)[O-])c(C)n1-c1ccccc1 | 18.6 | / | / | 12.3 | 0.4 | 58.4* | ?
COc1ccc2c(c1OC)c(=O)n1c3ccc(OC(C)C(=O)NCCCN4CCOCC4)cc3c3ccnc2c31 (stereo not drawn) | -1.1 | 6.7 | 2.5 | 1.4 | -0.4 | 54.2* | 7.5
COc1ccc(C(=O)NC(=Cc2ccccc2)C(=O)NC(CC(C)C)C(=O)O)cc1 (stereo not drawn) | / | -5.6 | 3.4 | / | / | / | /
Cc1ccccc1C(=O)O/N=C(\N)c1ccccc1 | 1.1 | 1.5 | 5.0 | -3.1 | -1.0 | 56.1* | 54.9*
CCOc1ccc2c(c1)C(C)=CC(C)(C)N2S(=O)(=O)c1ccc(C)cc1 | 27.3 | 23.5 | 12.6 | 22.5 | 10.5 | 66.0* | 86.7*
Cc1ccc2nc(-c3ccccc3)cn2c1 | 36.0 | -3.6 | 10.0 | -3.0 | -4.9 | 86.6* | 84.8*
CN(C)CCCNC(=O)CC(c1ccccc1)c1ccccc1O (stereo not drawn) | -4.4 | -4.6 | 4.1 | -8.4 | 0.3 | 70.9* | -18.3
CCCCNC(=O)C1c2cc(OC)c(OC)cc2C(=O)N(C)C1c1cccs1 (stereo not drawn) | -7.9 | -1.0 | 5.4 | -10.9 | -1.1 | 80.9* | -14.7
CCOC(=O)c1c(-c2ccccc2)nc2cc(C)ccn12 | -10.2 | -1.2 | 12.7 | 14.0 | 1.7 | -45.8 | /
CCNC(=O)COC(=O)C=Cc1cccc([N+](=O)[O-])c1 | / | -4.6 | 7.2 | / | / | / | /
O=C(CC1CC=CCC(NC(=O)OCC2c3ccccc3-c3ccccc32)C(=O)OC(c2ccccc2)CNC1=O)NC(CO)Cc1ccccc1 (stereo not drawn) | / | 6.2 | 8.2 | / | / | / | /
COc1ccc(OCc2cccc(C(=O)O)c2)cc1 | 41.6 | -3.8 | -9.5 | -5.3 | 1.0 | 93.3* | 93.6*
COc1cc(OC)cc(C(=O)O/N=C(\N)c2ccccn2)c1 | -2.6 | -4.8 | 1.5 | -2.8 | / | / | /
O=C(NCc1cccnc1)c1ccccc1Br | -2.2 | 2.3 | 4.8 | -2.8 | -0.3 | 76.9* | 2.6
C=C(C=O)CC1CC(O)[C@]2(C)OC3CC4OC5C[C@]6(C)O[C@]7(C)CCC8OC9C[C@]%10(C)OC%11C(C)=CC(=O)OC%11CC%10OC9C[C@@H](C)C8OC7CC6O[C@]5(C)CC5OC5C4OC3CC2O1 (stereo partly drawn) | 37.9 | / | / | 20.8 | / | 85.1* | 97.6*
O=Cc1cn(Cc2cccc([N+](=O)[O-])c2)c2ccccc12 | -23.1 | -9.1 | -1.0 | -2.6 | 4.3 | 71.2* | 15.8
Cc1ccccc1CN1C(=O)c2ccccc2S1(=O)=O | -4.2 | 5.0 | 3.3 | 6.3 | -0.9 | -21.3 | /
CCN(CC)C(=O)NC1CC2c3cccc4[nH]cc(c34)CC2N(C)C1 (stereo not drawn) | / | 3.1 | 4.1 | / | / | / | /
FC(F)(F)c1cccc(N2CCN(C(=S)NC3CCCC3)CC2)c1 | 8.7 | -13.2 | -4.0 | 1.4 | 1.5 | -21.9 | /
CCOc1cnn(-c2cc(Oc3ccc(C)cc3)ncn2)c(=O)c1Cl | 0.4 | -0.8 | 4.8 | -5.2 | 1.2 | 13.3 | /
COc1cc(-c2noc(C)c2/C=C/c2ccc(OC(C)=O)cc2)cc(OC)c1OC | 30.6 | / | / | 30.6 | -1.7 | 63.6* | 84.7*
COC(=O)C1=CC(C(=O)OC)C2C3=C(C(=O)[C@@]2(C)NC(=O)c2ccccc2)C(C)C(C(=O)OC)=C(C(=O)OC)C3C1 (stereo partly drawn) | / | 1.3 | 4.4 | / | / | / | /
SMILES | BJeLR lethal | ugtP null kill | RN4220 kill | Y pestis TopoI | PfHsp40 rescue | PrP UTR inh | PrP UTR cherry
CCCCN1CC(=O)N2C3c4cc(C)ccc4OCC3C(C(=O)OCC)[C@]2(C)C1=O (stereo partly drawn) | / | 6.1 | 4.7 | / | / | / | /
O=c1cc(C=Cc2ccccc2)oc2c1ccc1ccccc12 | / | 47.4 | 10.6 | / | / | / | /
CC(=O)c1ccc(NC(=O)c2ccc3nc(C)sc3c2)cc1 | -2.8 | 5.4 | 2.6 | 3.8 | 3.5 | -34.8 | /
Cc1ccc(C(=O)O/N=C(\N)c2ccc(Br)cc2)cc1C | -2.3 | -3.2 | 2.3 | 1.0 | -0.5 | -49.9 | /
COCc1[nH]nc2c1C(c1ccsc1)C(C#N)=C(N)O2 (stereo not drawn) | -6.7 | -5.9 | 4.3 | -4.7 | -1.3 | -26.2 | /
CCCCN1C(=O)C(=O)NCC1C(C)O (stereo not drawn) | / | 0.0 | 1.8 | / | / | / | /
Cc1ccc2nc(NC(=O)c3ccco3)sc2c1 | 10.2 | -6.5 | -0.5 | 2.0 | 3.2 | 59.3* | 37.6
O=C(O)c1cccc(N/N=C/c2cccs2)c1 | 6.8 | / | / | -7.6 | 0.3 | 65.2* | 63.5*
CC(=O)OC(C)(C)/C=C/C(=O)[C@](C)(O)[C@H]1[C@H](O)C[C@@]2(C)[C@@H]3CC=C4[C@H](C[C@H](O)C(=O)C4(C)C)[C@]3(C)C(=O)C[C@]12C | / | / | / | 8.9 | 1.0 | 79.2* | 88.1*
CCN(CC)c1ccc2c(cc1=O)[C@@H](NC)CCc1cc(OC)c(OC)c(OC)c1-2 | 56.0* | / | / | -1.1 | -1.7 | 80.3* | 81.5*
COc1cc2c(c(OC)c1O)-c1ccc(OC)c(=O)cc1C(NC(=O)C(F)(F)F)CC2 (stereo not drawn) | / | / | / | 0.3 | -0.5 | 54.4* | 90.0*
C[C@]12CCC(=O)C[C@@H]1CC[C@@H]1[C@@H]2CC[C@]2(C)[C@@H](O)CC[C@@H]12 | / | 10.8 | 2.8 | 3.4 | -0.5 | -12.0 | /
CC(=O)Nc1ccc(Nc2cc(C)nc3c(-c4ccccc4)c(C)nn23)cc1 | 2.7 | -3.1 | 4.7 | 9.9 | 1.9 | -5.7 | /
CC(C)(C)c1ccc(C(=O)Nc2ccc(CC(=O)O)cc2)o1 | 1.9 | 4.2 | 0.3 | 4.4 | 0.1 | 72.1* | 75.2*
O=C(CNC(=O)c1ccccc1)OCc1cccc(Br)c1 | 0.2 | 46.5 | 1.6 | 13.0 | 1.6 | -17.2 | /
CCSC(=O)N=Nc1ccc(O)cc1 | / | / | / | 1.7 | 0.2 | 55.8* | 0.6
O=C(CCN1C(=O)c2ccccc2S1(=O)=O)Nc1ccc2c(c1)OCCO2 | -1.7 | 1.3 | -3.9 | -1.8 | 0.4 | -22.6 | /
CN1CCN(C(=O)C2=CC(C3CCCCC3)CC(OCCCCO)O2)CC1 (stereo not drawn) | / | 4.8 | 7.7 | / | / | / | /
CC[C@@H]1C(c2ccccc2)=NN(c2ccccc2)[C@H]1C(=O)N1CCOC1=O | / | 5.1 | 1.6 | -6.6 | -0.1 | 62.0* | -36.3
O=C(O)c1cccc(COc2ccc3c(c2)CCC3)c1 | 2.8 | -1.8 | 10.7 | 1.9 | 2.5 | 82.2* | 88.3*
